# Assay results reported in PubChem BioAssay (EPA / NIEHS).
# Several values for one entry are separate records, joined by “and”; a condition that tells them apart may be missing. Equal entries are not always repeated. A structure can be active in one record and inactive in another. Activity calls are given as the source filed them. The calls were made as follows: active = hit-call score of the fitted dose curve at least 0.9, where 1 is the maximum; inactive = score below 0.9.
# Read-out: CD69, CD69 (gene 969)
# Assay: BSK_SAg_CD69: BioMAP Diversity Plus: SAg Assay for CD69 Biomarker Activity (AID 2283089)
# Settings: primary human HUVEC with PBMC; actives raise or lower the signal
# Experimental: BSK_SAg is a cell-based, multiplexed-readout assay that uses umbilical vein endothelium and peripheral blood mononuclear cells, a human vascular primary cell co-culture, with measurements taken at 24 hours after chemical dosing in a 96-well plate.BSK_SAg_CD69 is one of 10 assay component(s) measured or calculated from the BSK_SAg assay. It is designed to make measurements of enzyme-linked immunosorbent assay, a form of binding reporter, as detected with fluorescence intensity signals by Enzyme-linked immunosorbent assay technology.Data from the assay component BSK_SAg_CD69 was analyzed into 1 assay endpoint. This assay endpoint, BSK_SAg_CD69, was analyzed with bidirectional fitting relative to DMSO as the negative control and baseline of activity. Using a type of binding reporter, gain or loss-of-signal activity can be used to understand changes in the signaling as they relate to the gene CD69. Furthermore, this assay endpoint can be referred to as a primary readout, because this assay has produced multiple assay endpoints where this one serves a signaling function. To generalize the intended target to other relatable targets, this assay endpoint is annotated to the cytokine intended target family, where the subfamily is inflammatory factor.
# The levels of cell surface (or secreted, indicated by the prefix "s") biomarker endpoints were measured by ELISA. Overt cytotoxicity to cells in confluent adherent cultures (all systems other than the BT system) was assessed by measuring total protein levels using sulforhodamine B (SRB) staining in parallel cultures at the time of biomarker measurements, indicated as SRB endpoints. For proliferation assays for adherent cell types, individual cell types are cultured at sub-confluence and relative cell numbers quantified by SRB staining at time points optimized for each system (48 h: 3C and CASM3C systems; 72 h: BT and HDF3CGF systems; 96 h: SAg system). SRB was performed by staining cells with 0.1% SRB after fixation with 10% TCA and reading wells at 560 nm.Viability and proliferation of PBMC (T cells) was quantified by Alamar Blue reduction for the SAg and BT systems. For PBMC viability (referred to as PBMC Cytotoxicity within the assay endpoint names), cells were plated (75,000/well in a 96-well plate) and then chemical samples added for 1 h before addition of activators, SEB and TSST-1 (20 ng/mL final concentration each). Cells were incubated for 90 h. Then, Alamar Blue (20 uL/well) (Invitrogen, Cat DAL1100) was added for 6 h, and the plates were read with a fluorescence microplate reader at 546/580 nm (excitation/emission). For PBMC proliferation, cells were plated and activated as above but incubated for only 16 h prior to addition of Alamar Blue. Plates were read after 6 h.
Structure (SMILES),outcome,AC50
CCSC(=O)N(CC)C1CCCCC1,inactive,
O=C(O)C(F)(F)C(F)(F)C(F)(F)C(F)(F)C(F)(F)C(F)(F)C(F)(F)C(F)(F)F,inactive,42.7 µM (active) and 43.5 µM (active)
Oc1ccc(C(c2ccc(O)cc2)(C(F)(F)F)C(F)(F)F)cc1,,26.6 µM (active)
O=C(O)C(F)(F)C(F)(F)C(F)(F)C(F)(F)C(F)(F)F,inactive,
Oc1c(Cl)c(Cl)c(Cl)c(Cl)c1Cl,,10.2 µM (active) and 19.8 µM (active)
O=S(=O)(O)C(F)(F)C(F)(F)C(F)(F)C(F)(F)C(F)(F)C(F)(F)F,inactive,
ClC(Cl)=C(c1ccc(Cl)cc1)c1ccc(Cl)cc1,,30.6 µM (active)
Cc1cc(-c2ccc(N)c(C)c2)ccc1N,inactive,
O=C(N[C@H]1CN2CCC1CC2)c1cc2ccoc2cn1,inactive,
C[C@]12CCC(=O)C=C1CC[C@@H]1[C@@H]2CC[C@]2(C)C(=O)CC[C@@H]12,inactive,
CCCCCCCCCC[N+](C)(C)CCCCCCCCCC,,4.61 µM (active)
c1cc2ccc3cccc4ccc(c1)c2c34,,4.13 µM (active)
O=S(=O)(O)C(F)(F)C(F)(F)C(F)(F)C(F)(F)F,inactive,
ClC1=C(Cl)[C@]2(Cl)[C@@H]3[C@@H]4C[C@@H]([C@H]5O[C@@H]45)[C@@H]3[C@@]1(Cl)C2(Cl)Cl,inactive,
O=C(NC(=O)c1c(F)cccc1F)Nc1cc(Cl)c(OC(F)(F)C(F)F)c(Cl)c1,inactive,
CCNc1nc(NC(C)C)nc(SC)n1,inactive,
CC(C)(O)C(=O)Nc1ccc([N+](=O)[O-])c(C(F)(F)F)c1,inactive,
CCOP(=S)(OCC)SCSC(C)(C)C,inactive,
Clc1ccc(C(Cl)(Cl)Cl)cc1,inactive,
Cc1ccccc1[N+](=O)[O-],inactive,

Structure (SMILES),outcome,AC50
CN(C)c1nc(=O)n(C2CCCCC2)c(=O)n1C,inactive,
Cc1ccccc1CO[C@@H]1C[C@@]2(C(C)C)CC[C@]1(C)O2,inactive,
Sc1ccccc1,inactive,
CC(c1ccc(O)cc1)(c1ccc(O)cc1)c1ccc(O)cc1,,20 µM (active)
Cc1ccccc1O,inactive,
CCCCCCOC(=O)c1ccccc1C(=O)OCCCCCC,inactive,
Cc1cccc([N+](=O)[O-])c1,inactive,
CC#Cc1cc(C)nc(Nc2ccccc2)n1,inactive,
CC(C)C(=O)OCC(C)(C)C(OC(=O)C(C)C)C(C)C (stereo not given),inactive,
CCOC(=O)C(O)(c1ccc(Cl)cc1)c1ccc(Cl)cc1,,36 µM (active)
Cc1cc2c3c(c1)C(c1ccccc1)=N[C@@H](NC(=O)c1ccncc1)C(=O)N3CC2,,5.02 µM (active)
C=CC(=O)NCNC(=O)C=C,inactive,
CCOCCOC(C)=O,inactive,
Nn1cnnc1,inactive,
CC1=C2C[C@H]3[C@@H](CC=C4C[C@@H](O)CC[C@@]43C)[C@@H]2CC[C@]12O[C@@H]1C[C@H](C)CN[C@H]1[C@H]2C,inactive,
Nc1ccc(-c2ccc(N)cc2)cc1,inactive,
C[C@]12CCC(=O)C=C1CC[C@@H]1[C@@H]2CC[C@@]2(C)[C@H]1CC[C@]2(C)O,inactive,
CO/C=C(/C(=O)OC)c1ccccc1COc1cccc(C(F)(F)F)n1,,5.07 µM (active)
CCCCCCCCOC(=O)c1ccccc1C(=O)OCCCCCCCC,inactive,
